HEK cytotox – cytotoxic compounds in HEK 293 cells. HEK 293 viability, ATP luminescence (CellTiter-Glo), 48-72 h. Potency, µM (series often up to 115 µM), for inactives: at the highest dose activity change, negative = cytotoxicity, hits mostly inhibitors. actives 6.6% (n = 94,000). AID 1345083; note: nearly all actives have a fitted effect of over 60% in size
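Viability of HEK 293 cells, plated at 250 cells/well, was judged by cellular ATP after compound treatment for 48 or 72 hr. Luminescence was imaged 10 min after CellTiter-Glo addition at room temperature.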
SNCA expr inhib – inhibitors of alpha-synuclein (SNCA) gene expression. HEK-293 SNCA-luciferase knock-in, luminescence, 24 h. Potency, µM (series often up to 57.2 µM), without a hit: at the highest dose activity change, negative = inhibition, actives largely listed as inhibitors. actives 0.17% (n = 140,000);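 note: plate controls were DMSO cells for no effect and cell-free wells for full effect; nearly all actives have a fitted effect of over 45% in size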
Luciferase inh – Photinus pyralis luciferase inhibition | P08659 | purified P. pyralis luciferase, luminescence, biochemical | Potency, µM (top dose mostly 115 µM), most hits filed as inhibitors | actives 2.5% (n = 76,000); note: nearly all actives have a fitted effect of over 65% in size
Target sequence (P08659 whole entry, looked up): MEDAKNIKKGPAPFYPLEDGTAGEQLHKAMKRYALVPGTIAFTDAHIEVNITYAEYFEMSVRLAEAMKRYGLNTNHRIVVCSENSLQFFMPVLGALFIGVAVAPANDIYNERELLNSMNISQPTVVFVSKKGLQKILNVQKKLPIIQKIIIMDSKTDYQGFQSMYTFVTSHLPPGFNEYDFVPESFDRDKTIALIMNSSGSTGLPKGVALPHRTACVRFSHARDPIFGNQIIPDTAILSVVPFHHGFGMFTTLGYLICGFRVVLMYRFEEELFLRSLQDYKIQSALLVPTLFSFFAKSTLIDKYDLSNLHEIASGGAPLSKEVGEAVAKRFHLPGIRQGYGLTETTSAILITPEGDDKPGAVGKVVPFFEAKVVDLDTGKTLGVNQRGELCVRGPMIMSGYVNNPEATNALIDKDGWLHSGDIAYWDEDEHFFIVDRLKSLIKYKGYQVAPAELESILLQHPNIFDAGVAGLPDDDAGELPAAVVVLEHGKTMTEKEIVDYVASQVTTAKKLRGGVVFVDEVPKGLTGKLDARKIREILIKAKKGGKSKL
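Luminescence read by CCD imager after adding enzyme (10nM final) to wells holding compound, titrated in qHTS. Substrates 10uM each D-luciferin and ATP; buffer 50mM Tris acetate pH 7.5, 10mM Mg acetate, Tween-20, BSA.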
NPR1 antag – antagonists of human natriuretic peptide receptor Npr1; P16066; HEK293 hNpr1 GloSensor cGMP, ANP-stimulated luminescence; Potency, µM (doses to about 46.3 µM), for the others: at the top dose activity change, negative = inhibition, hits mostly inhibitors; actives 1.6% (n = 76,000); AID 1347048; calls by dose curve; note: nearly all actives have a fitted effect of over 60% in size
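Compound pre-incubated 30 min at room temperature on GloSensor-loaded HEK293 cells stably carrying hNpr1 and the pGS-40F cGMP biosensor. Stimulation uses hNppA at 0.1 nM final; luminescence is taken at baseline and 20 min post-agonist.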
SNCA viab count – cell viability loss counter-screen | HEK-293-SNCA-luc viability, GF-AFC fluorescence, 24 h | Potency, µM (highest dose often 57.1 µM), without a hit: at the highest dose activity change, negative = cytotoxicity, hits mostly cytotoxic | actives 0.12% (n = 150,000) | AID 1671193;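 note: 0% = DMSO-treated cells and -100% = medium-only wells without cells; nearly all actives have a fitted effect of over 30% in size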
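HEK-293-SNCA-luc cells (1500/well) plated 24 h, then exposed 24 h to a dilution series; GF-AFC added 30 min at 37C, fluorescence 405/540 nm; normalised to medium-only and DMSO wells, Hill fit.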
3T3 cytotox – kills NIH 3T3 cells. NIH 3T3 viability, CellTiter-Glo ATP luminescence, 48-72 h. Potency, µM (top dose mostly 96.7 µM), inactives show at the top dose activity change, negative = cytotoxicity, hits mostly inhibitors. actives 4.3% (n = 94,000). AID 1345082; note: nearly all actives have a fitted effect of over 55% in size
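Cytotoxicity was measured by CellTiter-Glo ATP luminescence after 48 or 72 h compound exposure at 37 °C. Mouse NIH 3T3 fibroblasts were seeded at 400 cells/well and dosed by 23 nL pin transfer.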
An asterisk follows results filed as active; [ ] = remark or other dose. This is a sample that favours compounds with a hit; in the whole collection about 7.4% have one here. Unless noted, calls come from the whole dose curve; as a rule, active = well fitted curve in the direction sought with a large enough effect; inconclusive = small, poorly fitted or top-dose-only effect, or another doubt; inactive = no such curve, though single readings can be large; an effect the other way counts as inactive or inconclusive. Unless noted, % is set by controls: 0 for no effect and ±100 for the full control effect; potency is the fitted concentration of half-maximal effect.

Screening CC(=O)N1CCC(Cc2noc(-c3ccccc3)n2)C1 (stereo not given) returned HEK cytotox inconclusive, SNCA expr inhib 33.4%, Luciferase inh inactive, NPR1 antag 4.4%, SNCA viab count -7.1% and 3T3 cytotox -12.6%.
For COc1ccccc1C(=O)NC1CCN(c2ccc3nnc(C)n3n2)CC1 the results were HEK cytotox -1.2% and 3T3 cytotox -11.0%.
`COc1ccccc1-c1cccc(C(=O)N2CCN(C(=O)Cc3ccccn3)CC2)c1` gave HEK cytotox -14.6%, SNCA expr inhib 3.4%, SNCA viab count 0.9%[12.5 µM] and 3T3 cytotox -27.2%.
COCCNC(=O)C(C)(C)Oc1nn(Cc2cccc(Cl)c2)c2ccccc12 was read as HEK cytotox 79.4µM*, SNCA expr inhib -19.1%[87.6 µM], Luciferase inh inactive, NPR1 antag -26.5%[70.6 µM], SNCA viab count inconclusive and 3T3 cytotox inconclusive.
Screening CCC(C)NC(=O)c1ccccc1-c1ccc(OC)nn1 (stereo not given) returned HEK cytotox -11.2%[172 µM] and 3T3 cytotox -16.3%[138 µM].
Cc1oc(C(O)c2cncnc2)nc1C(=O)Nc1ccc(N2CCOCC2)cc1 (stereo not given) was read as HEK cytotox -11.7%[172 µM], SNCA expr inhib -1.1%[87.6 µM], Luciferase inh 17.8µM*, NPR1 antag -1.9%[70.6 µM], SNCA viab count 4.9%[87.6 µM] and 3T3 cytotox inconclusive.
Screening O=C(Cc1ccccc1)N1CCC2(CC1)CC(CCOCc1ccccc1)CCO2 (stereo not given) returned HEK cytotox inconclusive, SNCA expr inhib -7.3%, SNCA viab count -6.4% and 3T3 cytotox inconclusive.
COc1ccc(C(=O)N2CCC3(CC2)CC(CN2CCOCC2)N(C)C3)cc1F (stereo not given) was read as HEK cytotox -17.0%, SNCA expr inhib 19.7%, SNCA viab count 10.4% and 3T3 cytotox -18.9%.
For CC(Cc1cnccn1)NC(=O)c1ccc2nc(-c3ccc(F)cc3)cn2c1 (stereo not given) the results were HEK cytotox inconclusive, SNCA expr inhib 8.2%, Luciferase inh 39.8µM*, NPR1 antag 6.4%, SNCA viab count 0.7% and 3T3 cytotox -7.3%.
CC1(C)[C@H](Cc2cc(CN3CCOCC3)on2)C[C@@H]1N(Cc1ccco1)Cc1ccco1 was read as HEK cytotox inconclusive, SNCA expr inhib -0.4%, Luciferase inh inactive, NPR1 antag -27.6%, SNCA viab count 4.1% and 3T3 cytotox inconclusive.
COc1cccc(-c2cc3c(=O)n(CCNC(=O)Cc4ccsc4)ccn3n2)c1 was read as HEK cytotox inconclusive, SNCA expr inhib 16.8%, Luciferase inh 28.2µM*, NPR1 antag -2.7%, SNCA viab count -11.0% and 3T3 cytotox -24.7%.
For O=C(NCc1ccc(F)cc1F)C1CCCCN1Cc1ccc(-c2ccsc2)cc1 (stereo not given) the results were HEK cytotox 28.2µM*, SNCA expr inhib -16.6%, SNCA viab count -5.2% and 3T3 cytotox inconclusive.
For CN(C)C(=O)C1CCCN(Cc2cccc(-c3cccs3)c2)C1 (stereo not given) the results were HEK cytotox 100µM*, SNCA expr inhib 72.2%[87.6 µM], SNCA viab count 2.1%[87.6 µM] and 3T3 cytotox inconclusive.
CN(Cc1cccc(C(F)(F)F)c1)C(=O)Cc1cccc(Cl)c1 was read as HEK cytotox inconclusive, SNCA expr inhib 8.4%, Luciferase inh inconclusive, NPR1 antag 7.3%, SNCA viab count 6.2% and 3T3 cytotox -19.7%.
`CCOc1ccccc1CN1CCCCCCNC(=O)CC1c1ccccc1` (stereo not given) gave HEK cytotox 31.6µM*, SNCA expr inhib 20.1%, Luciferase inh inactive, NPR1 antag -1.0%, SNCA viab count -1.9% and 3T3 cytotox 25.1µM*.
`CN1CCN(c2ccc3ncc(Nc4ccc(OC(F)(F)F)cc4)n3n2)CC1` gave HEK cytotox 50.1µM*, SNCA expr inhib -28.7%[87.6 µM], Luciferase inh inactive, NPR1 antag -20.1%[70.6 µM], SNCA viab count -1.8%[87.6 µM] and 3T3 cytotox 35.5µM*.
COc1cccc(CN2CCc3c(cc(C(=O)Nc4ccccc4OC)n3C)C2)c1 was read as HEK cytotox 39.8µM*, SNCA expr inhib 203.5%, Luciferase inh 15.8µM*, NPR1 antag -2.7%, SNCA viab count -12.0% and 3T3 cytotox inconclusive.
Screening Cc1cc(C)n(CCC(=O)NCC23CCCC=C2NC(=O)CC3)n1 (stereo not given) returned HEK cytotox -18.0%, SNCA expr inhib inconclusive, SNCA viab count 9.2% and 3T3 cytotox -19.1%.
For O=C1NCCCCCN(C(=O)CC2CCCC2)[C@@H]2C[C@@H](C(=O)N3CCc4ccccc4C3)C[C@H]12 the results were HEK cytotox 31.6µM*, SNCA expr inhib -6.7%, Luciferase inh inactive, NPR1 antag -10.9%, SNCA viab count -4.1% and 3T3 cytotox inconclusive.
Screening O=C(NCCc1ccc(Cl)cc1)c1ccc2nnc(-c3ccoc3)n2c1 returned HEK cytotox inconclusive, SNCA expr inhib -3.9%, SNCA viab count -6.5% and 3T3 cytotox inconclusive.
For O=C(Nc1cccc2cccnc12)c1ccc(F)cc1 the results were SNCA expr inhib 129.1% and SNCA viab count -11.5%.
`O=C(NCc1ccccc1)c1nc2c(o1)CCN(Cc1c(F)cccc1F)CC2` gave HEK cytotox -27.7%[172 µM], SNCA expr inhib 1.0%[87.6 µM], Luciferase inh inactive, NPR1 antag 3.3%[70.6 µM], SNCA viab count 5.6%[87.6 µM] and 3T3 cytotox inconclusive.
Screening O=C(NCc1ccccn1)c1ccc2nnc(-c3ccc(OC(F)(F)F)cc3)n2c1 returned HEK cytotox -10.4%, SNCA expr inhib 5.2%, SNCA viab count 2.0% and 3T3 cytotox -22.4%.
O=C(C1CC1)N1CCc2nc(-c3ccccc3)nc(-c3ccc(Cl)cc3)c2C1 was read as HEK cytotox -17.4%, SNCA expr inhib 17.3%, Luciferase inh inactive, NPR1 antag -30.5%, SNCA viab count 20.6% and 3T3 cytotox -22.8%.

Source: PubChem BioAssay (National Center for Advancing Translational Sciences (NCATS))
